Results taken from PubChem BioAssay (Tox21).
Values without a mark were called inactive. Records with an inconclusive call do not appear. A call without a number means that no potency is given here. The source made the active and inactive calls. Unless noted, calls come from the whole dose curve; as a rule, active = well fitted curve in the direction sought with a large enough effect in the repeat runs; inconclusive = weak or mixed curves; inactive = no such curve, though single readings can be large; an effect the other way counts as inactive or inconclusive.

Experiments:
[1] = A CellTox Green Cytotoxicity Assay to monitor cytotoxicity in HepG2 cells - 8 hour (AID 1224890); note: nearly all actives have a fitted effect of over 45% in size
Procedure, shortened: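 Fluorescent DNA-binding dye, 600 HepG2 cells/well, 5 h preincubation then compound in DMSO; same plates read at 0–40 h, 37 C.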

[2] = qHTS assay to identify small molecule antagonists of the estrogen receptor alpha (ER-alpha) signaling pathway using the BG1 cell line in the presence of 0.1 nM 17-beta-estradiol - cell viability counter screen (AID 1259241); note: nearly all actives have a fitted effect of over 40% in size
Procedure, shortened: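 Following 5 days in phenol red-free medium with charcoal-stripped serum, VM7Luc4E2 cells received test compounds alongside 0.1 nM 17beta-estradiol (final) at 37C for 22 hr. Live cells were then quantified via protease-substrate fluorescence.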

[3] = qHTS assay to identify small molecule antagonists of the androgen receptor (AR) signaling pathway using the MDA cell line in the presence of 0.5 nM R1881 - cell viability counter screen (AID 1259242); note: nearly all actives have a fitted effect of over 45% in size
Procedure, shortened: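 Human breast carcinoma MDA-kb2 cells, cultured without CO2, receive compounds alongside 0.5 nM (final) R1881 agonist. After 16 hr at 37C, viability is taken as live-cell protease signal.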

[4] = target: Androgen receptor (Homo sapiens) (UniProt P10275); experiment: qHTS assay to identify small molecule antagonists of the androgen receptor (AR) signaling pathway using the MDA cell line in the presence of 0.5 nM R1881 (AID 1259243); note: nearly all actives have a fitted effect of over 50% in size
Procedure, shortened: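 Cells: MDA-kb2 (MMTV-luc). Stimulus: 0.5 nM R1881. Time: 16 hr, 37C, no CO2. Detection: ONE-Glo luminescence after 30 min at RT.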

[5] = target: Estrogen receptor (Homo sapiens) (UniProt P03372); experiment: qHTS assay to identify small molecule antagonists of the estrogen receptor alpha (ER-alpha) signaling pathway using the BG1 cell line in the presence of 0.1 nM 17-beta-estradiol (AID 1259244); note: nearly all actives have a fitted effect of over 50% in size
Procedure, shortened: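 Seeding of stripped-serum-adapted VM7Luc4E2 cells, 24 h attachment, compound transfer, then 0.1 nM final 17beta-estradiol; after 22 h incubation, ONE-Glo reagent and luminescence reading.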

[6] = qHTS assay to identify small molecule HDAC inhibitors (AID 1259364);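 note: wild-type HCT-116 cells with endogenous class I/II HDAC activity; top concentration of the series differs between compounds; nearly all actives have a fitted effect of over 45% in size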
Procedure, shortened: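 After a 2 hr compound incubation (37C, 5% CO2), HCT-116 cells seeded at 1,500/well the day before received HDAC-Glo reagent; signal read as luminescence after 30 min at room temperature.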

[7] = qHTS assay to identify small molecule HDAC inhibitors - cell viability counter screen (AID 1259365); note: series mostly up to about 92 µM; nearly all actives have a fitted effect of over 50% in size
Procedure, shortened: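 HCT-116 wild-type, overnight attachment; 2hr drug exposure, 37C; CellTiter-Glo luminescent ATP readout after 30min RT.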

[8] = qHTS assay to identify small molecule agonists of the sonic hedgehog signaling (Shh) pathway - cell viability counter screen (AID 1259366); note: nearly all actives have a fitted effect of over 50% in size
Procedure, shortened: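 Compounds in DMSO were pin-transferred onto 3T3 Gli1-Luc cells that had settled 4hr; plates then stood 24hr at 37C and 5% CO2. One hour before the end, CellTiter-Fluor was added and fluorescence recorded.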

[9] = qHTS assay to identify small molecule antagonists of the sonic hedgehog signaling (Shh) pathway - cell viability counter screen (AID 1259367); note: nearly all actives have a fitted effect of over 55% in size
Procedure, shortened: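 Viability was read by CellTiter-Fluor fluorescence in the same wells, reagent added 23 hr into compound treatment and incubated 1 hr at 37C. The 3T3 Gli1-Luc reporter cells (2,000/well) received conditioned medium after compound and ran 24 hr.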

[10] = qHTS assay to identify small molecule agonists of the sonic hedgehog signaling (Shh) pathway (AID 1259368; calls by dose curve;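 note: NIH/3T3-derived 3T3Gli1-Luc cells carrying a stable Gli1-driven firefly luciferase reporter; series mostly up to about 92 µM; nearly all actives have a fitted effect of over 15% in size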)
Procedure, shortened: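 Stable NIH/3T3 Gli1-Luc reporter clone; 24 hr cpd exposure after a 4 hr settling period; luminescence endpoint.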

[11] = qHTS assay to identify small molecule antagonists of the sonic hedgehog signaling (Shh) pathway (AID 1259369; calls by dose curve; note: nearly all actives have a fitted effect of over 45% in size)
Procedure, shortened: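 Gli1 transcriptional reporter (firefly Luc) in NIH/3T3 background, conditioned-medium activated. 24hr exposure, luminescence endpoint.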

[12] = target: Estrogen receptor beta (Homo sapiens) (UniProt Q92731); experiment: qHTS assay to identify small molecule agonists of the estrogen receptor beta (ER-beta) signaling pathway (AID 1259377; active = well fitted activation curve with a large enough effect in the signal ratio in the repeat runs, not every such curve was filed as active; the % refers to the signal ratio)
Procedure, shortened: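 qHTS in ER-beta-UAS-bla HEK293T cells: 6 hr settling, then 16 hr compound at 37C, then LiveBLAzer substrate 2 h at RT before fluorescence reading.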

[13] = qHTS assay to identify small molecule agonists of the androgen receptor (AR) signaling pathway in the presence of an antagonist - cell viability counter screen (AID 1259379);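 note: MDA-kb2 human breast cancer cells carrying an MMTV luciferase reporter; series mostly up to about 92 µM; nearly all actives have a fitted effect of over 25% in size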
Procedure, shortened: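 Counter screen for cell viability run in parallel with the AR agonist-mode luciferase assay. MDA-kb2 cells were co-treated with nilutamide (3.0uM final) and compounds, then incubated 16 hr at 37C, and CellTiter-Fluor fluorescence was measured.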

[14] = qHTS assay to identify small molecule agonists of the estrogen receptor beta (ER-beta) signaling pathway - cell viability counter screen (AID 1259380); note: nearly all actives have a fitted effect of over 30% in size; note: potency is the fitted concentration of half-maximal effect
Procedure, shortened: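 In this qHTS counter screen, HEK293T cells carrying an ER-beta/UAS beta-lactamase reporter, grown in 2% charcoal-stripped FBS, received compound for 16 hr; ATP-based CellTiter-Glo luminescence was then read after 30 min at room temperature.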

[15] = target: Androgen receptor (Homo sapiens) (UniProt P10275); experiment: qHTS assay to identify small molecule agonists of the androgen receptor (AR) signaling pathway in the presence of an antagonist (AID 1259381; calls by dose curve; note: nearly all actives have a fitted effect of over 15% in size; note: potency is the fitted concentration of half-maximal effect)
Procedure, shortened: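 AR antagonist background: nilutamide 3.0uM final. Cell line: MDA-kb2, MMTV-driven luciferase, responsive to both AR and GR. Exposure 16hr, 37C, no CO2; ONE-Glo luminescence.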

[16] = qHTS assay to identify small molecule antagonists of the estrogen receptor beta (ER-beta) signaling pathway - cell viability counter screen (AID 1259382);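 note: HEK293T cells carrying ER-beta-UAS-bla reporter stimulated with estradiol; series mostly up to about 92 µM; nearly all actives have a fitted effect of over 55% in size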
Procedure, shortened: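 HEK293T ER-beta-UAS-bla, 2% charcoal-stripped FBS; compounds + 1nM E2 16 hr 37C; CellTiter-Glo luminescence, 30 min RT.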

[17] = target: Estrogen receptor (Homo sapiens) (UniProt P03372); experiment: qHTS assay to identify small molecule agonists of the estrogen receptor alpha (ER-alpha) signaling pathway in the presence of an antagonist (AID 1259383; calls by dose curve; note: top concentration of the series differs between compounds; nearly all actives have a fitted effect of over 15% in size)
Procedure, shortened: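 ER-alpha agonism measured under antagonist challenge: 10.0nM ICI-182,780 (final) plus compound, 15 concentrations, 22hr, VM7Luc4E2 ERE-luciferase cells. Read by luminescence.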

[18] = qHTS assay to identify small molecule agonists or antagonists of the thyroid stimulating hormone receptor (TSHR) signaling pathway - wild type cell line counter screen (AID 1259384; calls by dose curve)
Procedure, shortened: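 Counter screen in untransfected Hek293: compounds (15-point titration, triplicate) plus phosphodiesterase inhibitor Ro20-1724 added after 18 h plating; 30 min RT. Intracellular cAMP via competitive d2/cryptate immunoassay, 1 h incubation.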

[19] = qHTS assay to identify small molecule phospholipidosis (PLD) inducers (AID 1259344; active = well fitted curve in the direction sought with a large enough effect; an effect the other way counts as inactive or inconclusive)
Procedure, shortened: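 Phospholipid accumulation was scored by imaging: fixed, Hoechst-counterstained HepG2 cells stained with LipidTOX Red after 24 h compound exposure at 37 C. Read-outs were pit count and pit intensity per well or per cell, with amiodarone and DMSO controls.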

[20] = target: Estrogen receptor beta (Homo sapiens) (UniProt Q92731); experiment: qHTS assay to identify small molecule antagonists of the estrogen receptor beta (ER-beta) signaling pathway (AID 1259378; active = well fitted inhibition curve with a large enough effect in the signal ratio in the repeat runs, not every such curve was filed as active; the % refers to the signal ratio)
Procedure, shortened: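 Antagonist mode: compounds added to beta-lactamase reporter HEK293T ER-beta-UAS cells stimulated with E2 (1nM final), 16 hr at 37C. LiveBLAzer B/G FRET substrate, 2 hours room temperature, fluorescence read-out.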

Sequence of Androgen receptor (Homo sapiens) (P10275 whole entry, looked up): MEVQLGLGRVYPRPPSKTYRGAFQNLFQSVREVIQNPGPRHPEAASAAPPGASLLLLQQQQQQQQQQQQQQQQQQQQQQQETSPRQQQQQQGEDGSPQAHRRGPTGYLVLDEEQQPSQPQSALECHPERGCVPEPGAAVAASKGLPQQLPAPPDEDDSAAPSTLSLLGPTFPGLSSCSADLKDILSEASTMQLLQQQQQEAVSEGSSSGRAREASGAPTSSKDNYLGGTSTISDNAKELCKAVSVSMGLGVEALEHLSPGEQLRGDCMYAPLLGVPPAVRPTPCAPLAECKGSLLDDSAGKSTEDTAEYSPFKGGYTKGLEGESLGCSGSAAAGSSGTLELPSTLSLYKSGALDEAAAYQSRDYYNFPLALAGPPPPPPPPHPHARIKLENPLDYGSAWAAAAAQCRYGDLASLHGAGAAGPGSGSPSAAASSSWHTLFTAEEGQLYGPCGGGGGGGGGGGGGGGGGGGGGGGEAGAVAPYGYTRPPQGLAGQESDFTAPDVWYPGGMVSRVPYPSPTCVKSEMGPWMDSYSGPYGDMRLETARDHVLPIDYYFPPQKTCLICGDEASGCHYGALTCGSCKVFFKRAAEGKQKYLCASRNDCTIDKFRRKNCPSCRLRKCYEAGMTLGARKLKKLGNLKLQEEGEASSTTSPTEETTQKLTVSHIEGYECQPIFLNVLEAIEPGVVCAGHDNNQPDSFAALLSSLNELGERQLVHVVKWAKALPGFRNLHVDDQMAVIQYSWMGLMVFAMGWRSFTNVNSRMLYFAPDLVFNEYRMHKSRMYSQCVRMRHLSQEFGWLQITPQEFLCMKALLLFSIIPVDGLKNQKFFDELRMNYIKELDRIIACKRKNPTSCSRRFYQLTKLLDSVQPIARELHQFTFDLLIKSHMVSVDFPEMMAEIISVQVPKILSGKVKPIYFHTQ
Sequence of Estrogen receptor (Homo sapiens) (P03372 whole entry, looked up): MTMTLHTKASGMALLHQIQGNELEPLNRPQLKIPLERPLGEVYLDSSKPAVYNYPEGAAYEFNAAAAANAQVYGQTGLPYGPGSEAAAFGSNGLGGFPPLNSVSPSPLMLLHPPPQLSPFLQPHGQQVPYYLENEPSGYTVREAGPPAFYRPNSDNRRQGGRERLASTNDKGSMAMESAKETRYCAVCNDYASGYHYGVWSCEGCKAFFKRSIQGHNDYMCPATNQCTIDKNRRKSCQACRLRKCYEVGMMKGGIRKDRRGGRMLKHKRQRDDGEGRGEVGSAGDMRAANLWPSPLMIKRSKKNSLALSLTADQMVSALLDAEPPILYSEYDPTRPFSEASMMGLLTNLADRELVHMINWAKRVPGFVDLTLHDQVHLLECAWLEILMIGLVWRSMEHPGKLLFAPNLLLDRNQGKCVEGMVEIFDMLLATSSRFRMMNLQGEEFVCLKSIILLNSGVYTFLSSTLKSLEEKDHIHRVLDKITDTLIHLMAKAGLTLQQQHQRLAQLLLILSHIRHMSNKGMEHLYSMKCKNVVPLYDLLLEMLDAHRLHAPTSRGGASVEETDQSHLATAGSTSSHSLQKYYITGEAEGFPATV
Sequence of Estrogen receptor beta (Homo sapiens) (Q92731 whole entry, looked up): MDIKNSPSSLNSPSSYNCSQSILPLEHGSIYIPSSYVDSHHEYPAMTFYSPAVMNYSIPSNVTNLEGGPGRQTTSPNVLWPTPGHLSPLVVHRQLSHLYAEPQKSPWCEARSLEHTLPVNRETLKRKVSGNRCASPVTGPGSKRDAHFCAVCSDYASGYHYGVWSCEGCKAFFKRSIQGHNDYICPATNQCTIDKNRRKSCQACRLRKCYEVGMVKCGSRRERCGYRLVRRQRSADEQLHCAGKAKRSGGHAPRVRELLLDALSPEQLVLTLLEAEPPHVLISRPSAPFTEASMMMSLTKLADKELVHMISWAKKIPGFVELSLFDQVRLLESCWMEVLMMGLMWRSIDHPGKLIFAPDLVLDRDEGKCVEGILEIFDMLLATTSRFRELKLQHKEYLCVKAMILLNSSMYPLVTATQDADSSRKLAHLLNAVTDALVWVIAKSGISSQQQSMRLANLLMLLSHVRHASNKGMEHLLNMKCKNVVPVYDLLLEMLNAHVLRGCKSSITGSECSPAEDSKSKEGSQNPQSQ

Row | SMILES | Potency [1] | Potency [2] | Potency [3] | Potency [4] | Potency [5] | Potency [6] | outcome [7] | Potency [8] | Potency [9] | Potency [10] | Potency [11] | Potency [12] | Potency [13] | Potency [14] | Potency [15] | Potency [16] | Potency [17] | outcome [18] | Potency [19] | Potency [20]
1 | CCN(CC)CC(=O)OCC(=O)[C@@]1(O)CC[C@H]2[C@@H]3CCC4=CC(=O)CC[C@]4(C)[C@H]3[C@@H](O)C[C@@]21C | inactive | inactive | inactive | inactive | inactive | inactive | inactive | inactive | inactive | inactive | inactive | inactive | inactive | inactive | 0.211 µM (active) | inactive | inactive | inactive |  | 
2 | C[C@H](N)C(=O)N[C@@H](C)C(=O)NC1[C@H]2CN(c3nc4c(cc3F)c(=O)c(C(=O)O)cn4-c3ccc(F)cc3F)C[C@@H]12 (some centres not stated) | inactive | inactive | inactive | inactive |  | inactive | inactive | inactive |  | inactive | inactive |  | inactive | inactive | inactive | inactive | inactive | inactive |  | 
3 | CCOCCn1c(N2CCCN(C)CC2)nc2ccccc21 | inactive | inactive | inactive | inactive |  | inactive | inactive | inactive | inactive | inactive |  | inactive | inactive | inactive | inactive | inactive |  |  | inactive | inactive
4 | O=C(O)c1cccc(C(=O)O)c1C(=O)O | inactive | inactive | inactive | inactive | inactive | inactive | inactive | inactive | inactive | inactive | inactive |  | inactive | 13.8 µM (active) | inactive |  | inactive | inactive |  | 
5 | NCCOCCOCCN | inactive | inactive | inactive | inactive |  | inactive | inactive | inactive | inactive | inactive | inactive | inactive |  |  | inactive |  |  | inactive |  | inactive
6 | O=C(O)CCc1nc2ccccc2[nH]1 | inactive | inactive | inactive |  | inactive | inactive | inactive | inactive | inactive | inactive | inactive |  | inactive | inactive |  | inactive | inactive |  | inactive | 
7 | CC(C(=O)O)c1ccc2c(c1)Cc1cccnc1O2 (configuration not stated) | inactive | inactive | inactive | inactive |  | inactive | inactive | inactive |  | inactive | inactive | inactive | inactive | inactive | inactive | inactive |  | inactive | inactive | inactive
8 | CCC(CC)C(=O)O | inactive | inactive | inactive |  | inactive | inactive | inactive | inactive | inactive | inactive | inactive | inactive | inactive | inactive |  | inactive | inactive |  |  | inactive
